# Among all 310,000 compounds or so, about 14,000 (4.5%) showed an effect of 50% or more. The effect is printed as a negative number. What follows is part of a selection rich in strong results, with near analogues and random picks from the rest.
# Target: human ether-à-go-go-related gene (hERG) potassium channel (human, UniProt Q12809)
# Experiment: primary screen, population patch clamp on CHO cells stably expressing hERG; higher = less effect of the substance
# 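Further: peak tail current of the secondary pulse compared with the same well before compound.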
# Sequence of human ether-à-go-go-related gene (hERG) potassium channel (Q12809 whole entry, looked up): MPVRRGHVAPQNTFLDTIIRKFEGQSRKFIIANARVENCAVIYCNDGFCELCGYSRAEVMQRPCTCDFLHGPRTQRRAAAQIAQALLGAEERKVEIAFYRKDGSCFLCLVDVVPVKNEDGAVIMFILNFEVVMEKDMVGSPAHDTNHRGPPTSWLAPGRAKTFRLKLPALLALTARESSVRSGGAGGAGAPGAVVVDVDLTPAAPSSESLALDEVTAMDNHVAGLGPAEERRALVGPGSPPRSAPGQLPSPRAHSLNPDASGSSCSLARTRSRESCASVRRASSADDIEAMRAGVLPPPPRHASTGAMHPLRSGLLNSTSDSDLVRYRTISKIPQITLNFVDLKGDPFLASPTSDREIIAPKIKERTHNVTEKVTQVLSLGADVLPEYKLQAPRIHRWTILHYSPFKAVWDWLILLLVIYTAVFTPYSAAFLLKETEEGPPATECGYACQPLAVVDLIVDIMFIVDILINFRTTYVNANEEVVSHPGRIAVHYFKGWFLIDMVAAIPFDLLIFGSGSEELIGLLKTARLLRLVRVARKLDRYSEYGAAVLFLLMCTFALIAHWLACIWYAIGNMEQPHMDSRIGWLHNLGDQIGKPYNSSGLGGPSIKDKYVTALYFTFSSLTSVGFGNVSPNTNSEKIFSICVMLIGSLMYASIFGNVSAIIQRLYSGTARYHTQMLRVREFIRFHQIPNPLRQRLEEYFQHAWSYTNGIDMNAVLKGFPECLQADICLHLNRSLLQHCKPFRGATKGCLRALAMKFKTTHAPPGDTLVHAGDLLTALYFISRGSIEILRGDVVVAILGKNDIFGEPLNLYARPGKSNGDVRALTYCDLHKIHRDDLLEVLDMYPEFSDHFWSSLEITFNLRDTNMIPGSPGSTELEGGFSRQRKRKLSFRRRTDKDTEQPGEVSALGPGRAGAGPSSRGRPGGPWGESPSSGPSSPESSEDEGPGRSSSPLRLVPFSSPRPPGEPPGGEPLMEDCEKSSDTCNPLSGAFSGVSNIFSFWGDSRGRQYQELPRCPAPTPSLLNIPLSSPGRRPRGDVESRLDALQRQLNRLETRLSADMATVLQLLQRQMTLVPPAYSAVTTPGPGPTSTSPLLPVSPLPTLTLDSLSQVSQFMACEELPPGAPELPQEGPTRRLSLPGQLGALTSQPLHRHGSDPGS
row,Compound,"hERG current change (%, negative = inhibition) at 10uM"
1,COc1cc(C(=O)Nc2cc(C)cc(C)c2)c(-n2cnnn2)cc1OC,14.7%
2,O=C(CCc1nnc2n(Cc3ccc(Cl)cc3)c(=O)c3ccccc3n12)N1CCN(c2ccccn2)CC1,-57%
3,Brc1ccccc1OCCNCc1ccccc1.O=C(O)C(=O)O,-29.8%
4,CC[C@]1(c2ccccc2)C(=O)N(C(=O)OC)N1C(=O)OC,25.2%
5,O=C(CN(Cc1ccccc1)C(=O)c1csnn1)NCc1ccc2c(c1)OCO2,-23.4%
6,Cc1cc(=O)[nH]c2c(C)cc(S(=O)(=O)N3CCCCC3)cc12,4.69%
7,Cc1ccc(S(=O)(=O)N(CC(=O)O)Cc2ccccc2F)cc1,3.18%
8,Cc1ccc(N2CC(C(=O)Nc3cccnc3)CC2=O)cc1 (stereo not drawn),-9.42%
9,COc1cccc(-c2nc(N3CCN(C)CC3)c3ccccc3n2)c1O,-30.8%
10,CCC(C)C(NC(=O)OCc1ccccc1)C(=O)OCN1C(=O)c2ccccc2C1=O (stereo not drawn),-2.01%
11,Br.Cn1c(=N)n(CC(=O)c2ccc(F)cc2)c2ccccc21,-23.2%
12,CN(/N=C/c1ccc(N(C)C)cc1)C1=NS(=O)(=O)c2ccccc21,20.6%
13,COCCNC(=O)C1CCN(Cc2cccc(OCc3ccccc3)c2)CC1,-12.2%
14,COc1ccc(/C=N/NC(=O)c2ccccc2)cc1CN1CCN(c2ccc(F)cc2)CC1,-74.5%
15,Cc1nc(SCC(=O)N2CCCCCC2)[nH]c(=O)c1C,19.5%
16,O=C(NCc1ccc2c(c1)OCO2)c1ccc2c(c1)OCCO2,8.03%
17,CCC(=NCCCn1ccnc1)c1c(O)n(Cc2ccccc2)c(=O)[nH]c1=O,-68%
18,O=C(NCc1ccco1)C1CC(c2ccc(Cl)c(Cl)c2)=NO1 (stereo not drawn),8.51%
19,COc1ccc2cc3cc(C(=O)NCCN4CCN(Cc5ccccc5)CC4)oc3nc2c1,-71.8%
20,CN(C)S(=O)(=O)N1CCc2ccccc2C1,2.94%
21,COC(=O)c1[nH]c2ccccc2c1NC(=O)CN1CCN(C/C=C/c2ccccc2)CC1,-76.4%

row,Compound,"hERG current change (%, negative = inhibition) at 10uM"
1,Cc1c(C)n(CCc2ccccc2)c2ncnc(NCCCO)c12,-40.1%
2,COc1ccc(CCN(C)C2CCCN(S(=O)(=O)C(C)C)C2)cc1OC (stereo not drawn),-20.2%
3,Clc1ccc(-c2cnc3n2CCCCC3)cc1,-46.4%
4,CCN(CC)c1ccc(NC(=O)CN2CCN(CC(=O)Nc3ccccc3OC)CC2)cc1,-26.9%
5,CCOc1ccc(CN(C)C(=O)c2ccc(NC(=O)CC3SC(N4CCCC4)=NC3=O)cc2)cc1 (stereo not drawn),7.53%
6,CCOc1cc2c(cc1OCC)C(c1ccccc1)N(c1ccccc1)C(=O)C2 (stereo not drawn),-6.2%
7,COc1ccccc1CCNC(C)CCc1ccc(O)cc1 (stereo not drawn),-52.5%
8,COc1cccc(C(=O)Nc2cc(NC(=O)c3ccco3)ccc2OC)c1,-5.19%
9,CC(C)OP(=O)(c1ccccc1)c1ccccc1,-3.71%
10,CCN(CC(=O)NCc1cccs1)C(=O)CCOc1ccccc1C,-19.8%
11,COc1ccc(C)cc1Nc1nc(N)c2ccccc2n1.Cl,-12.8%
12,COc1cc(/C(C)=N/N2CCN(Cc3ccc(C)cc3)CC2)ccc1O,-44.3%
13,O=C(O)CNC(=O)c1ccccc1NC(=O)c1ccco1,7.93%
14,COCCN1CCN(C(=O)C2CCC(=O)N(Cc3ccccc3OC)C2)CC1 (stereo not drawn),8.85%
15,COCCCNc1nc(-c2ccc(Cl)cc2)nc2ccccc12,-1.64%
16,CCN(CC)CCNC(=O)c1cc2cc3ccc(OC)cc3nc2o1,-18%
17,O=C(OCCNc1ccc(C(F)(F)F)cc1[N+](=O)[O-])c1cc2ccccc2oc1=O,4.72%
18,CCc1nnc(NC(=O)CSc2nnc(-c3ccoc3C)n2-c2ccccc2)s1,-3.54%
19,CCOc1ccccc1N(C(=O)c1snc(C(N)=O)c1N)C(C(=O)NC1CCCC1)c1ccco1 (stereo not drawn),-55%
20,Cn1c(=O)c2c(nc(CN3CCN(c4ccccc4)CC3)n2CCN2CCOCC2)n(C)c1=O,-21.7%
21,Cc1ccc(NC(=O)NCCCN2CCOCC2)cc1,4.63%

# Source: publication PMC4336329 (PLoS ONE, 2015)
